Assay [1] is described as follows: yeast TOR pathway RPL19A-GFP modulators, primary screen, cell-based, S. cerevisiae, multiplex flow cytometry (AID 1862; in the data active = percent of DMSO control GFP below about 86%;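 also: lower values mimic rapamycin by blocking the RPL19A rise seen in DMSO cells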). The conditions noted are these: S. cerevisiae RPL19A-GFP strain, flow cytometry fluorescence, 3 h; at 10 µM; stronger effect = lower value. For orientation: In flow cytometry, cells or beads pass a laser one at a time.
Assay [2] in a line: modulators of MEP2-GFP levels in yeast, primary screen, S. cerevisiae, multiplex flow cytometry (AID 1867;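 active = GFP response, as percent of the DMSO control, above the screen-wide mean plus 3 SD, about 139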;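 also: median GFP channel fluorescence of barcode-gated MEP2-GFP cells measured by flow cytometry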). The conditions noted are these: S. cerevisiae MEP2-GFP strain, 3 h, at 10 µM, stronger effect = higher value, 100% means same as DMSO wells.
The nature of assay [3]: modulators of CIT2-GFP expression in yeast, primary screen, S. cerevisiae, GFP fusion, multiplex flow cytometry (AID 1870;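 active = percent response above a set limit, the screen-wide mean plus 3 SD, cut at about 130% in these data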;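 also: barcoded CIT2-GFP strain pooled with four other GFP strains with rapamycin as positive control; median GFP fluorescence per well over plate mean of DMSO wells so 100% = DMSO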). The settings on record: 3 h, at 10 µM, stronger effect = higher value.
A short description of assay [4]: modulators of LAP4-GFP expression in yeast, primary screen, S. cerevisiae, multiplex flow cytometry (AID 1873;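 active = GFP signal, as percent of the solvent control, above the screen mean plus 3 SD, about 149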). The settings on record: 3 h, at 10 µM, stronger effect = higher value.
A short description of assay [5]: modulators of AGP1-GFP expression in yeast TOR pathway, primary screen, cell-based, multiplex flow cytometry, S. cerevisiae (AID 1887;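 active = GFP signal above the screen-wide mean plus 3 SD, that is over about 124.5% of the solvent control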;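 also: AGP1-GFP fusion strain of S. cerevisiae within a five-strain barcoded multiplex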). The conditions noted are these: 3 h, at 10 µM, stronger effect = higher value.
A short description of assay [6]: inhibitors of CD8+ T cell-vesicle binding, pilot screen, LFA-1/ICAM-1 modulator project, MLPCN validation set, flow cytometry (AID 2523;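 active = response below a set limit, under 55% cells CD8-positive and vesicle-bound, and CD8 cells' 90th-percentile brightness under 279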;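 as to vesicle binding response: mean PE anti-B7-1 fluorescence of CD8+ cells relative to row control; 100% = QL9-loaded vesicles with DMSO vehicle in the same plate row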). The conditions noted are these: 2C mouse CD8+ T cells, at 7 µM, stronger effect = lower value; double positive events: measured here: CD8+/vesicle+ event percentage.
Assay [7] addresses Integrin beta-1 (Homo sapiens) + Integrin alpha-4 (Homo sapiens) (UniProt P13612+P05556). In words: inhibition of HUTS-21 binding to VLA-4, pilot screen, VLA-4 allosteric modulator project, U937 cells, HUTS-21 mAb, flow cytometry, validation set (AID 2674;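 active = inhibition above 50%, about 3 SD of the validation set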;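 also: antibody binding induced by the VLA-4 ligand LDV present at three times its Kd; 0% = LDV ligand with antibody and no compound and 100% = antibody without LDV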). The settings on record: HUTS-21 LIBS mAb binding, at 6.7 µM, stronger effect = higher value, binding induced by LDV ligand.
Assay [8] in a line: superoxide lowering in aged yeast cells, pilot screen, validation compound set (AID 2706;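 active = superoxide response below 65% of plate, a cut near 3 SD across the whole screen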;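 also: yeast exposed to compound for one week at 30 degrees C before staining; 100% = mean of all compound wells on the same plate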). The settings on record: S. cerevisiae aging, superoxide DHE fluorescence; at 10 µM; stronger effect = lower value.
In assay [9] the target is Beta-adrenergic receptor kinase 1 (Homo sapiens) (UniProt P25098). In words: GRK2 binders displacing RNA aptamer, biochemical, validation, human GRK2, bead flow cytometry (AID 488806;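 active = aptamer binding inhibition above 30%, about 3 SD of noise from non-fluorescent compounds; inactive = inhibition at or below 30%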). The conditions noted are these: bead-bound GRK2, FAM-aptamer displacement, at 10 µM, stronger effect = higher value.
Assay [10] addresses Beta-2 adrenergic receptor (Homo sapiens) (UniProt P07550). In words: beta2AR agonists driving receptor internalization, pilot screen, cell-based, FAP fluorogen, flow cytometry, validation set (AID 504459;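 active = percent response above 42, roughly 3 SD of non-fluorescent test compounds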;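 also: agonist-driven loss of surface beta2AR via internalization measured by FAP dye flow cytometry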). The conditions noted are these: Am2.2-beta2AR cells, FAP surface receptor flow cytometry; at 10 µM; stronger effect = higher value.
Assay [11] addresses AP-2 complex subunit beta (Homo sapiens) (UniProt P63010). In words: inhibitors of arrestin peptide binding to AP2, pilot screen, biochemical, validation set, GST-AP2 beads, flow cytometry (AID 504541;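 active = inhibition above 54%, about 3 SD of non-fluorescent compounds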;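 also: AP2 carries R879A mutation and is captured from E. coli lysate; bead-bound FITC arrestin peptide fluorescence measuring arrestin peptide binding to AP2; 0% = DMSO wells and 100% = excess unlabeled arrestin peptide control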). The settings on record: FITC arrestin peptide, at 10 µM, stronger effect = higher value, AP2 beta2 appendage fragment, R879A mutant.
Assay [12] is described as follows: yeast V-ATPase proton transport modulators, S. cerevisiae, pHLuorin, HTS validation (AID 504600; in the data active = response above about 15%;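 also: plate controls were DMSO for no effect and reference compound for full effect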). The conditions noted are these: S. cerevisiae pHLuorin cytosolic pH, at 10 µM, stronger effect = higher value.
Assay [13] relates to anti-desmoglein-3 scFv antibody binding to human DSG3. In words: inhibitors of anti-DSG3 scFv binding to DSG3, pilot screen, biochemical, validation compound set, bead-based, flow cytometry (AID 588368).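 Also: signal is the median channel fluorescence of bead-bound GFP antibody.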 The conditions noted are these: Protein G beads, DSG3-Fc, scFv-GFP binding, at 10 µM, stronger effect = lower value.
Assay [14] in a line: inhibitors of fungal efflux pumps CDR1, CDR2, MDR1, pilot screen, validation compound set, multiplex, phenotypic (AID 588506;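 active = efflux inhibition above 0.42, the validation set average plus 4 SD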;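 also: Nile Red retained in cells so higher fluorescence means more efflux inhibition; 0 = negative control wells and 1 = enniatin B 25 µM full block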). The settings on record: S. cerevisiae pump-expressing triplex, Nile Red efflux flow cytometry; at 10 µM; stronger effect = higher value; the pumps come from Candida albicans.
Assay [15] deals with ATP-binding cassette sub-family B member 6 (Homo sapiens) (UniProt Q9NP58). In words: ABCB6 transporter inhibitors, pilot screen, K562-ABCB6 cells, flow cytometry, validation set (AID 588550;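 active = inhibition above the screen-wide mean plus 3 SD, about 51%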;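 also: 0% = DMSO wells and 100% = benzethonium chloride 70 µM positive control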). The settings on record: K562-ABCB6 porphyrin accumulation, 1 h, at 10 µM, stronger effect = higher value.
Assay [16] is described as follows: promoters of myeloid differentiation in arrested cells, primary screen, cell-based, GFP/MAC1 double positive, flow cytometry, validation set (AID 588685;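 active = differentiation response of at least 50%, scaled between solvent and reference control, from cells with both markers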;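 also: compound exposure lasts four days before antibody staining and flow analysis; 0% = DMSO wells and 100% = 5 µM fulvestrant positive control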). The conditions noted are these: ER-HoxA9 marrow cells, stronger effect = higher value, normalized: vehicle 0, fulvestrant 100.

Each structure is given as a SMILES string. Inconclusive results are not listed. Active and inactive are the calls of the source.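 The calls were made as follows, unless noted: active = binding below the plate cutoff, the plate median minus 3 SD, with a reading above zero; inconclusive = below the plate cutoff but reading exactly zero; inactive = the rest.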

We go through five molecules from PubChem BioAssay.

What is called inhibition is the relative decrease from the control value, in per cent.

Sequence of Beta-adrenergic receptor kinase 1 (Homo sapiens) (P25098 whole entry, looked up): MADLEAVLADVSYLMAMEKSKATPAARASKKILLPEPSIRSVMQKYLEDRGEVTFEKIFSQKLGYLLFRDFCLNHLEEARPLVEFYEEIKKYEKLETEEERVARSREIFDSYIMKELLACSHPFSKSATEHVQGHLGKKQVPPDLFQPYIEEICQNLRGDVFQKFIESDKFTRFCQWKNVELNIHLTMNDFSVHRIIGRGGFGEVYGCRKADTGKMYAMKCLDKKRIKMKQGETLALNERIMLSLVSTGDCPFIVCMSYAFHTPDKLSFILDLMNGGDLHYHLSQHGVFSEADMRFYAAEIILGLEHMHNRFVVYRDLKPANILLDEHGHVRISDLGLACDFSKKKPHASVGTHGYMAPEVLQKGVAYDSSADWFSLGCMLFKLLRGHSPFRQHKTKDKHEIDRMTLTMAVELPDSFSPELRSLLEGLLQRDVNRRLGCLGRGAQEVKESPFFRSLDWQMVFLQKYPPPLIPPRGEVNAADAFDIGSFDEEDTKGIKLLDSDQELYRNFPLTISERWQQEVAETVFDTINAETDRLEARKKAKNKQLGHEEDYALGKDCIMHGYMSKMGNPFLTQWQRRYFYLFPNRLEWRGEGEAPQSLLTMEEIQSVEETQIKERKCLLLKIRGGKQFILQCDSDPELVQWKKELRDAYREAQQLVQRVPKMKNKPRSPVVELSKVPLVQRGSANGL
Sequence of AP-2 complex subunit beta (Homo sapiens) (P63010 whole entry, looked up, the tested form may be a part, one chain of several): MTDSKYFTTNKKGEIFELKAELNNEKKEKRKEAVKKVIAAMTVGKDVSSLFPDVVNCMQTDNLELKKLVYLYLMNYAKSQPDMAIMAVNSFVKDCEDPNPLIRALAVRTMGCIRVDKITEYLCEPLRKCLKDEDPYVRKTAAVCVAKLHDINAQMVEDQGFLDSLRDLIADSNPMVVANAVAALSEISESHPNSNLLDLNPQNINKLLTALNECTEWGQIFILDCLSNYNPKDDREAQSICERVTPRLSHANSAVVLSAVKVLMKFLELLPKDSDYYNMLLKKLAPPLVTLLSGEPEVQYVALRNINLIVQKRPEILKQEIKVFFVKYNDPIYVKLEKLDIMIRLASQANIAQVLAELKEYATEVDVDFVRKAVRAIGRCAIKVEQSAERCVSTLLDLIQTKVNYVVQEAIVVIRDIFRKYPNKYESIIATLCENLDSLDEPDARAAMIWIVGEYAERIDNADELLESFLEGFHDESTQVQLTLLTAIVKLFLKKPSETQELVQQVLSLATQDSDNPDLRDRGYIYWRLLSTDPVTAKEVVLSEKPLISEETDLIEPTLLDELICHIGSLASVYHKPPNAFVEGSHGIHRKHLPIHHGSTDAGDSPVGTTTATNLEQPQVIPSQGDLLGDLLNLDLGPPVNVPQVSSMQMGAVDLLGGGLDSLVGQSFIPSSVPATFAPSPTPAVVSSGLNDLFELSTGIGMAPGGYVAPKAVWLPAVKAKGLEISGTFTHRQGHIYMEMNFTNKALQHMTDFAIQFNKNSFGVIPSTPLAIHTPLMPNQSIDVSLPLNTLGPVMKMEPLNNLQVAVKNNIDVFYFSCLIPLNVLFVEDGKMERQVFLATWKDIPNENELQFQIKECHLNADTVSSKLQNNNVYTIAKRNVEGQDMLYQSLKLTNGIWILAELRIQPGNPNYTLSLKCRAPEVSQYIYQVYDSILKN
Sequence of ATP-binding cassette sub-family B member 6 (Homo sapiens) (Q9NP58 whole entry, looked up): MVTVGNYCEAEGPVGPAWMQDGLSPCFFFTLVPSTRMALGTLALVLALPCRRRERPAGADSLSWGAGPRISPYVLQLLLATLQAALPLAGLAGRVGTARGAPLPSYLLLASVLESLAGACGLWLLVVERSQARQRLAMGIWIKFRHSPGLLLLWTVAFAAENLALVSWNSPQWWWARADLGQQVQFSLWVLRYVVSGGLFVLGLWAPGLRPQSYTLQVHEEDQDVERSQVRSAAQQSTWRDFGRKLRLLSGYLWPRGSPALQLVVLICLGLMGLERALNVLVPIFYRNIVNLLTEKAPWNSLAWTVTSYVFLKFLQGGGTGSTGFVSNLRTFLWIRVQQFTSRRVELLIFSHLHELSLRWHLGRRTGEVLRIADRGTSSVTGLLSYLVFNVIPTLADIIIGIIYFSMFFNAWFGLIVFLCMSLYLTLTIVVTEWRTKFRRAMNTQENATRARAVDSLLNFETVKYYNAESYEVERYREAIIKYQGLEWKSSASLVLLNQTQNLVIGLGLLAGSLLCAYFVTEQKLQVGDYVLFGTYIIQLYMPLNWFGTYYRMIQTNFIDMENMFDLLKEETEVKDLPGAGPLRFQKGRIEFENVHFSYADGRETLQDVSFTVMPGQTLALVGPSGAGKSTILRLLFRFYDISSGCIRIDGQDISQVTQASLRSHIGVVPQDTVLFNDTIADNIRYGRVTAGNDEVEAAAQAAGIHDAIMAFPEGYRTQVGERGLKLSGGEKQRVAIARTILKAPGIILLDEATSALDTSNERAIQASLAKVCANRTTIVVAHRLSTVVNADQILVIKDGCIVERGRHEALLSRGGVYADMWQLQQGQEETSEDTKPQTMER
Sequence of Integrin beta-1 (Homo sapiens) + Integrin alpha-4 (Homo sapiens) (P05556 whole entry, looked up): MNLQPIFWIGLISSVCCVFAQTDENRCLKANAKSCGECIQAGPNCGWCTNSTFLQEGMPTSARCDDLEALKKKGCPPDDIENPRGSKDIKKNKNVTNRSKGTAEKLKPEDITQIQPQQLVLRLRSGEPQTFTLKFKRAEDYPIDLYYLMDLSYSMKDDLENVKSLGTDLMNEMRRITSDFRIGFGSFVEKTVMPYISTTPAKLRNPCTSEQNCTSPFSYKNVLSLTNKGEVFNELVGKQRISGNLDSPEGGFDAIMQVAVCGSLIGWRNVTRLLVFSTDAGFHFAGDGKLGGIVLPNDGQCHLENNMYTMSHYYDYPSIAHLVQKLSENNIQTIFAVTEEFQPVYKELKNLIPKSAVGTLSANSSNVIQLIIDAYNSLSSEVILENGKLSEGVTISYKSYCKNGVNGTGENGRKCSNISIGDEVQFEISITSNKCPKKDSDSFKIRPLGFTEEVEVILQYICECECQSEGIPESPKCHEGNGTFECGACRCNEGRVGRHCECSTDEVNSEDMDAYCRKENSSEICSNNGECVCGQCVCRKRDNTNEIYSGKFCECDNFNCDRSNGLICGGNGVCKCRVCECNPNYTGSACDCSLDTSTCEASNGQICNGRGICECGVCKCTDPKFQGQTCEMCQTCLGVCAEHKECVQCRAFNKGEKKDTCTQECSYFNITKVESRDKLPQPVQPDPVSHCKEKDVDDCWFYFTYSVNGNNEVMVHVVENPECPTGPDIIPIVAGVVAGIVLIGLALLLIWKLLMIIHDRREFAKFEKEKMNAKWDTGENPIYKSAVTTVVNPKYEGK
Sequence of Integrin beta-1 (Homo sapiens) + Integrin alpha-4 (Homo sapiens) (P13612 whole entry, looked up): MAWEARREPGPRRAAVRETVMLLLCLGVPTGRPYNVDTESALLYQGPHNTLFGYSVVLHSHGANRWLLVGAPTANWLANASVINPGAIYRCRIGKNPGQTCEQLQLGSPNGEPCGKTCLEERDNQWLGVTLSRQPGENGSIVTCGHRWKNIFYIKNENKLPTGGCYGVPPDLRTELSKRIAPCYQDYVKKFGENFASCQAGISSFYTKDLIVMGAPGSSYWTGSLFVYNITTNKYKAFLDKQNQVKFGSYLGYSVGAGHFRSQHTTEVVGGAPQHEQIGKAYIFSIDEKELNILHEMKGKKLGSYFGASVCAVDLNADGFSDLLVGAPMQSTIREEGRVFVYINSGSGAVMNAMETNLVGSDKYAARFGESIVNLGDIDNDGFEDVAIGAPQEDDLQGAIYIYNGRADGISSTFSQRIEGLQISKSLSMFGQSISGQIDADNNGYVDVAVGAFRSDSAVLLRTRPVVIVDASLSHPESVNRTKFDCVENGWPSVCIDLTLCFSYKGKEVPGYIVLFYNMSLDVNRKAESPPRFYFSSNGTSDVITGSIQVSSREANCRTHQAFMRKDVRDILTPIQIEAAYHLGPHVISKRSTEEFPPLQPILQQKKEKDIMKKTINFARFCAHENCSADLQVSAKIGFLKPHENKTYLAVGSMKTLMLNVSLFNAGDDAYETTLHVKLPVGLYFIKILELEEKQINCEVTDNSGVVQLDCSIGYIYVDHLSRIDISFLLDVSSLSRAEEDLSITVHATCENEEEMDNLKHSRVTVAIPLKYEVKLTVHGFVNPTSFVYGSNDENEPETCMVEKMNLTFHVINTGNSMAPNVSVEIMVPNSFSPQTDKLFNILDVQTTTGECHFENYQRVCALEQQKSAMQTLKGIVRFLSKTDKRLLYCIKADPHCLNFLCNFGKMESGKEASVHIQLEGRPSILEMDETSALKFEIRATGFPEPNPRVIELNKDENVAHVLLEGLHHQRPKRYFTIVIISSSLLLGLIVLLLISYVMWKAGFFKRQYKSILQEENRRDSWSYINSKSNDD
Sequence of Beta-2 adrenergic receptor (Homo sapiens) (P07550 whole entry, looked up): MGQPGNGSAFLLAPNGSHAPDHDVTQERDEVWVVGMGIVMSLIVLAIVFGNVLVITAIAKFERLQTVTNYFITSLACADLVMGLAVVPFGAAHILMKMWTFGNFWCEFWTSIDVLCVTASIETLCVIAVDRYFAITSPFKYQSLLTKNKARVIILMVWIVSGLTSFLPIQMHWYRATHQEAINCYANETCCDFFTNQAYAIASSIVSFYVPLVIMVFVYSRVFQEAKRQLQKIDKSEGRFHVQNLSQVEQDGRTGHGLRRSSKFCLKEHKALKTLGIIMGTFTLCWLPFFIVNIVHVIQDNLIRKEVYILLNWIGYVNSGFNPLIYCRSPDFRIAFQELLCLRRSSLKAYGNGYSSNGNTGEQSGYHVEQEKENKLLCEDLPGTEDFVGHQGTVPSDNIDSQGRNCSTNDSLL

For the molecule `CCN1C(=O)C(CC(=O)Nc2ccc(OC)cc2)N(CCc2ccc(F)cc2)C1=S` (stereo not given), the percent of DMSO control GFP in [1] was 96.9% (inactive). The GFP response vs DMSO in [2] is 98.5% (inactive); in assay [4] it was 124% (inactive). The percent response of DMSO control in assay [3] is 93.9% (inactive). Also, the GFP response, % of DMSO in [5] was 96.2% (inactive). This molecule had a double positive events in [6] of 60.7%. In assay [6], the vesicle binding response is 292% (inactive). The results for the inhibition in assay [7], in assay [11] and in assay [15] were -3.16% (inactive), 50.8% (inactive) and 3% (inactive), respectively. The superoxide response (% of plate) in assay [8] was 102% (inactive). Further, in assay [9], the aptamer binding inhibition was 2% (inactive). The figures for the response in assay [10] and in assay [12] were 5.66% (inactive) and -3.51% (inactive), respectively. Also, the binding (% of control) in assay [13] was 102% (inactive). For the same molecule, the efflux inhibition (fraction of control) in assay [14] is 0.19 (inactive). In assay [16], the differentiation response is 8.8% (inactive).

For the molecule `Cc1ccc(C(=O)COC(=O)c2cccc(N3C(=O)c4c(C)nc5ccccc5c4C3=O)c2)cc1C`, in assay [1], the percent of DMSO control GFP was 99.5% (inactive). Besides, the GFP response vs DMSO in assay [2] was 102% (inactive); in assay [4] it was 110% (inactive). In assay [3], the percent response of DMSO control was 97% (inactive). Moreover, the GFP response, % of DMSO in assay [5] is 113% (inactive). Further, in [6], the double positive events worked out at 61.9%. Also, the vesicle binding response in assay [6] was 170% (inactive). For the same molecule, the results for the inhibition in assay [7], in assay [11] and in assay [15] were -8.78% (inactive), -6.3% (inactive) and 2% (inactive), respectively. In addition, the superoxide response (% of plate) in [8] is 107% (inactive). The aptamer binding inhibition in assay [9] was 1% (inactive). For the same molecule, the response is -22.6% (inactive) in assay [10] and -3.74% (inactive) in assay [12]. Moreover, in [13], the binding (% of control) was 98.8% (inactive). Also, the efflux inhibition (fraction of control) in assay [14] is 0.25 (inactive). Besides, the differentiation response in [16] is -13.9% (inactive).

Turning to `COc1ccc(-c2nc(NC(C)=O)sc2-c2ccc(OC)cc2)cc1`, the percent of DMSO control GFP in [1] is 104% (inactive). For the same molecule, the GFP response vs DMSO was 101% (inactive) in assay [2] and 92.6% (inactive) in [4]. Besides, the percent response of DMSO control in [3] is 99.7% (inactive). In [5], the GFP response, % of DMSO is 90.9% (inactive). This molecule returned a double positive events in assay [6] of 65.9%. In assay [6], the vesicle binding response was 232% (inactive). Further, the inhibition was -2.43% (inactive) in assay [7], -11.5% (inactive) in assay [11] and 0% (inactive) in assay [15]. Besides, the superoxide response (% of plate) in assay [8] is 104% (inactive). Besides, the aptamer binding inhibition in [9] is 2% (inactive). The response was -22.1% (inactive) in assay [10] and 0.09% (inactive) in assay [12]. For the same molecule, in assay [13], the binding (% of control) is 102% (inactive). Moreover, the efflux inhibition (fraction of control) in assay [14] is -0.29 (inactive). Moreover, the differentiation response in [16] was 14.4% (inactive).

Take `NC(N)=NC(=O)Cc1c(Cl)cccc1Cl`: in assay [1], the percent of DMSO control GFP was 103% (inactive). Moreover, the GFP response vs DMSO is 110% (inactive) in assay [2] and 99.9% (inactive) in assay [4]. Moreover, the percent response of DMSO control in assay [3] is 97.8% (inactive). Besides, the GFP response, % of DMSO in assay [5] is 101% (inactive). Further, the double positive events in [6] came out at 64.6%. In addition, in assay [6], the vesicle binding response is 197% (inactive). The inhibition in assay [7] is -4.6% (inactive); in assay [11], 18% (inactive); in [15], 18% (inactive). Besides, in [8], the superoxide response (% of plate) is 109% (inactive). Besides, the aptamer binding inhibition in assay [9] is -1% (inactive). Besides, the response was -1.1% (inactive) in assay [10] and -2.92% (inactive) in [12]. In assay [13], the binding (% of control) was 98.2% (inactive). The efflux inhibition (fraction of control) in assay [14] was -0.01 (inactive). In addition, in assay [16], the differentiation response is -2.69% (inactive).

For the molecule `O=c1oc2c(CN3CCCCC3)c(O)ccc2c2c1CCCCC2`, the percent of DMSO control GFP in assay [1] was 102% (inactive). Besides, the GFP response vs DMSO is 102% (inactive) in assay [2] and 107% (inactive) in [4]. Also, the percent response of DMSO control in assay [3] is 102% (inactive). In addition, the GFP response, % of DMSO in assay [5] is 107% (inactive). Also, the double positive events in [6] is 59.1%. For the same molecule, the vesicle binding response in assay [6] was 136% (inactive). Moreover, the inhibition is 6.95% (inactive) in [7], -7.24% (inactive) in [11] and 4% (inactive) in assay [15]. The superoxide response (% of plate) in [8] is 102% (inactive). In addition, the aptamer binding inhibition in [9] was 1% (inactive). For the same molecule, the figures for the response in [10] and in [12] were -8.88% (inactive) and 3.83% (inactive), respectively. In addition, in assay [13], the binding (% of control) was 96.4% (inactive). The efflux inhibition (fraction of control) in [14] is -0.16 (inactive). In addition, in assay [16], the differentiation response was 8.59% (inactive).
